The values that follow come from PubChem BioAssay (EPA / NIEHS).

Assay [1] can be described thus: IUF_NPC3_neuronal_differentiation_120hr: Leibniz Research Institute for Environmental Medicine (IUF) 120-hour Neuronal Differentiation Assay (NPC3) (AID 2284301). In short, it runs like this:
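Value is percent TUBB3-positive neurons among Hoechst-stained nuclei in the migration area, scored by trained CNN after 120 h differentiation. Primary hNPC spheres on poly-D-lysine/laminin, N2 medium, continuous dosing from day 0, half-refeed day 3; DMSO reference.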

Assay [2] is described as follows: IUF_NPC4_neurite_length_120hr: Leibniz Research Institute for Environmental Medicine (IUF) 120-hour Neuronal Morphology Assay for Neurite Length (NPC4) (AID 2284302). In short, it runs like this: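 Neurite length, the mean in um across TUBB3-stained neurons, is derived by skeletonization of high-content images after 120 h differentiation. Compound exposure, 7 concentrations plus solvent control, ran from plating of hNPC spheres on poly-D-lysine/laminin, with medium half-replaced on day 3.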

Assay [3] is described as follows: IUF_NPC5_oligodendrocyte_differentiation_120hr: Leibniz Research Institute for Environmental Medicine (IUF) 120-hour Oligodendrocyte Differentiation Assay (NPC5) (AID 2284304; active means hit-call score of the fitted dose curve at least 0.9, where 1 is the maximum;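 further: primary human fetal neural progenitor spheres plated to migrate and differentiate; share of O4-positive cells among Hoechst nuclei found by CNN image analysis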). In outline: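 Human fetal neural progenitor spheres (0.3 mm) plated on poly-D-lysine/laminin in N2 differentiation medium and exposed for 120 h at 7 concentrations, with half-medium renewal at day 3. O4-positive cells identified by CNN, expressed as percent of Hoechst nuclei.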

Assay [4] in a line: IUF_NPC4_neurite_area_120hr: Leibniz Research Institute for Environmental Medicine (IUF) 120-hour Neuronal Morphology Assay for Neurite Area (NPC4) (AID 2284305; active means hit-call score of the fitted dose curve at least 0.9, where 1 is the maximum). In short, it runs like this: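 Neurite area (pixels, nuclei excluded) of TUBB3-positive neurons from hNPC spheres differentiating 5 days under continuous exposure at 37 C, 5% CO2. High-content imaging; loss of signal versus DMSO control across 7 concentrations.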

A short description of assay [5]: IUF_NPC2-5_cytotoxicity_72hr: Cytotoxicity Assessment at 72 hours in the Leibniz Research Institute for Environmental Medicine (IUF) Neural Progenitor Cell Migration and Differentiation Assay for Cytotoxicity (NPC2-5) (AID 2284306; active means hit-call score of the fitted dose curve at least 0.9, where 1 is the maximum;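 further: LDH release into supernatant measured by resorufin fluorescence marking membrane damage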). In outline: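 Membrane-integrity cytotoxicity at 72 h, read as LDH-driven resorufin fluorescence in supernatant. hNPC spheres from fetal cortex differentiate on coated plates in N2 medium, 37C, 5% CO2; seven serial compound concentrations plus solvent control (DMSO ≤0.1%).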

Assay [6] is described as follows: IUF_NPC2-5_cytotoxicity_120hr: Cytotoxicity Assessment at 120 hours in the Leibniz Research Institute for Environmental Medicine (IUF) Neural Progenitor Cell Migration and Differentiation Assay (NPC2-5) (AID 2284307; active means hit-call score of the fitted dose curve at least 0.9, where 1 is the maximum). In short, it runs like this:
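Human fetal (GW 16-19) neural progenitor spheres (0.3 mm) plated on poly-D-lysine/laminin in N2 differentiation medium, exposed 120 h with half-medium renewal at day 3; 7 concentrations plus solvent control, DMSO ≤0.1%. LDH release in supernatant read by resorufin fluorescence.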

A short description of assay [7]: IUF_NPC2-5_cell_number_120hr: Cell Number Assessment at 120 hours in the Leibniz Research Institute for Environmental Medicine (IUF) Neural Progenitor Cell Migration and Differentiation Assay (NPC2-5) (AID 2284308).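 Further: count of Hoechst-stained nuclei in migration zone around plated human neural progenitor spheres.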 In outline: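 Human fetal neural progenitor spheres (0.3 mm) plated on poly-D-lysine/laminin in N2 differentiation medium, exposed five days across 7 concentrations with half-medium refresh at day 3. Hoechst-positive nuclei counted in migration area at 120 h, relative to DMSO.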

A short description of assay [8]: IUF_NPC2-5_viability_120hr: Viability Assessment at 120 hours in the Leibniz Research Institute for Environmental Medicine (IUF) Neural Progenitor Cell Migration and Differentiation Assay (NPC2-5) (AID 2284312). In short, it runs like this:
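Alamar blue resorufin fluorescence read after 5 days of differentiation, with compound present from day 0 and replenished at day 3. Primary hNPC spheres on laminin-coated plates, 37C; seven concentrations plus solvent control, fitted against DMSO.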

Assay [9] can be described thus: CCTE_Mundy_HCI_iCellGluta_NOG_NeuriteLength: CCTE's Neurite Outgrowth Assay in iCellGluta cells for Neurite Length, Mundy Lab (AID 2284318; active means hit-call score of the fitted dose curve at least 0.9, where 1 is the maximum). In outline:
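Automated high-content imaging of betaIII-tubulin (Alexa Fluor-488) and Hoechst-stained cells gave neurite length, normalized to the DMSO baseline.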

Assay [10] can be described thus: IUF_NPC1_cytotoxicity_72hr: Cytotoxicity Assessment at 72 hours in the Leibniz Research Institute for Environmental Medicine (IUF) Neural Progenitor Cell Proliferation Assay (NPC1) (AID 2284332; active means hit-call score of the fitted dose curve at least 0.9, where 1 is the maximum;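 further: rising LDH signal means more cytotoxicity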). In outline: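 Membrane-integrity loss is scored from LDH released into the medium, detected as resorufin fluorescence, with activity fitted upward relative to baseline. Test material stays on human fetal-derived progenitor spheres for 72 h.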

Assay [11] in a line: CCTE_Mundy_HCI_iCellGluta_NOG_NeuronCount: CCTE's Neurite Outgrowth Assay in iCellGluta cells for Neuron Count, Mundy Lab (AID 2284340; active means hit-call score of the fitted dose curve at least 0.9, where 1 is the maximum;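 further: cells fixed about 48 h after compound addition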). In outline: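 Neuron count read by automated high-content imaging of Hoechst 33342 and betaIII-tubulin/Alexa Fluor-488 labelling in human iPSC glutamatergic neurons. Activity fitted relative to DMSO.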
The next assay concerns SERPINA7 (gene 6906). Nature of the assay: CCTE_GLTED_hTBG: CCTE's human Thyroxine-binding Globulin (TBG) Inhibition Assay, Great Lakes Toxicology and Ecology Division (GLTED) Lab (AID 2284343; active means hit-call score of the fitted dose curve at least 0.9, where 1 is the maximum;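 further: active chemicals lower fluorescence versus DMSO baseline by displacing probe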). In outline: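 Human thyroxine-binding globulin was exposed to each chemical for 2 hours, during which the ANSA probe could be displaced. Fluorescence was then measured at 380/475 nm, and loss of signal was analysed relative to DMSO.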

Read-out in the next assay: CD69, CD69 (gene 969)
Nature of the assay: BSK_LPS_CD69: BioMAP Diversity Plus: LPS Assay for CD69 Biomarker Activity (AID 2284303). The following applies: primary human HUVEC with PBMC. In outline:
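CD69 surface levels were read by ELISA after 24 h chemical treatment of an LPS-stimulated HUVEC plus PBMC co-culture; positive-direction fit against DMSO vehicle.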

Assay [12] can be described thus: CCTE_Deisenroth_5AR_NBTE_donor: CCTE's 5alpha-reductase NanoBRET Target Engagement Assay […], Deisenroth Lab (AID 2284319). The following applies: actives raise or lower the signal. In short, it runs like this:
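SRD5A2-NanoLuc, HEK293T, 20 h expression. Chemical 10 nM - 29.9 uM, 8 conc, duplicate; 3 h preincubation + 2 h testosterone tracer. Nano-Glo substrate plus extracellular NanoLuc inhibitor; donor lum 460 nm. DMSO baseline, bidirectional fit.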
A general note: Bioluminescence resonance energy transfer reports proximity on the nanometre scale.

Assay [13] in a line: CCTE_Deisenroth_5AR_NBTE_acceptor: CCTE's 5alpha-reductase NanoBRET Target Engagement Assay - Autofluorescence Screen, Deisenroth Lab (AID 2284321).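 Further: compound fluorescence in the acceptor channel under 460 nm excitation flags autofluorescence artifacts.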 The following applies: actives raise or lower the signal. In outline: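 Autofluorescence counter-screen: chemicals at an assumed nominal 100 uM in DMSO were scanned in three independent runs with 460 nm excitation. Gain or loss of acceptor signal was fitted bidirectionally against DMSO.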

A further assay has as its system IYD (gene 389434). The assay is described as follows: CCTE_GLTED_hIYD: CCTE's human Iodotyrosine Deiodinase (xIYD) Inhibition Assay, Great Lakes Toxicology and Ecology Division (GLTED) Lab (AID 2284317; active means hit-call score of the fitted dose curve at least 0.9, where 1 is the maximum;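 further: cell-free human IYD enzyme made in baculovirus insect cells; iodide freed from monoiodotyrosine measured by cerium arsenite color change at 420 nm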). In outline: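 Deiodination of MIT by insect-cell-produced human IYD is measured after a 3 h incubation with test chemical. Free iodide passes through a Dowex column and accelerates Sandell-Kolthoff Ce4+ reduction, read at 420 nm; run in triplicate.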

Structures are written as SMILES. Inconclusive results are not listed. Activity calls are given as the source filed them. How the source made its calls, unless noted: active means hit-call score of the fitted dose curve at least 0.9, where 1 is the maximum; inactive means score below 0.9.

For the compound `N#Cc1ccc(CC(=NNC(=O)Nc2ccc(OC(F)(F)F)cc2)c2cccc(C(F)(F)F)c2)cc1`, the compound was called inactive in assay [1], in assay [2], in [4], in assay [5], in [6] and in assay [7]. Moreover, the result in assay [8], in [9], in assay [10] and in assay [11] was inactive. The AC50 (usually the midpoint of the concentration-response curve, whichever way the signal moves) in [3] is 0.784 µM (active).

Take `c1ccc(CCCc2ccccn2)cc1`: the AC50 in the assay on SERPINA7 (gene 6906) was 22.2 µM (active).

`Nc1cc([N+](=O)[O-])ccc1O`: the result with CD69, CD69 (gene 969) was inactive.

As to `CC1CC(OC(=O)c2ccccc2O)CC(C)(C)C1` (centres undefined), the result in assay [12] and in assay [13] was inactive.

On to `C[C@H]1C[C@@H]2[C@H]([C@@H](O)C[C@@]3(C)[C@H]2CC[C@]3(O)C(=O)CO)[C@@]2(C)C=CC(=O)C=C12`, for which the result with CD69, CD69 (gene 969) was inactive.

Turning to `CC(C)=CCC[C@](C)(O)[C@@H]1CC=C(C)CC1`, the call in [12] and in assay [13] was inactive. In the assay with SERPINA7 (gene 6906), the AC50 was 19.2 µM (active).

As for `CCN(CC)c1ccc(C(=C2C=CC(=[N+](CC)CC)C=C2)c2ccc(S(=O)(=O)O)cc2S(=O)(=O)[O-])cc1`, in [12], the call was inactive. Also, the concentration at half-maximal activity (AC50) in assay [13] was 13 µM (active).

Regarding `CCCCCCCCCCCCCCCC(=O)OC[C@H](O)[C@H]1OC(=O)C(O)=C1O`, in the assay on IYD (gene 389434), the AC50 is 25.6 µM (active). Moreover, the result in assay [12] and in assay [13] was inactive.

`CCCCCCCCCCCCCOS(=O)(=O)O`: the AC50 was 34.2 µM (active) in the assay with IYD (gene 389434), 50 µM (active) in assay [12], 43.2 µM (active) in [13] and 31 µM (active) with SERPINA7 (gene 6906).

In the case of `COc1cc(C=O)ccc1OC(=O)C(C)C`, the outcome with CD69, CD69 (gene 969) was inactive.

`CCCCCCCCCCCCCCCC(=O)O`: in the assay with IYD (gene 389434), the AC50 was 80.9 µM (active).

Consider `O=C1OC2(c3cc(Br)c(O)c(Br)c3Oc3c2cc(Br)c(O)c3Br)c2c(Cl)c(Cl)c(Cl)c(Cl)c21`, for which the AC50 in the assay with IYD (gene 389434) is 23.7 µM (active).

Consider `Cc1ccc(S)cc1`, for which, in the assay with SERPINA7 (gene 6906), the AC50 is 1.59 µM (active).

As for `C=CCOC(=O)CCC1CCCCC1`, the result with CD69, CD69 (gene 969) was inactive.

On to `O=C1c2ccccc2C(=O)N1SC1CCCCC1`, for which the AC50 in the assay on SERPINA7 (gene 6906) is 29.4 µM (active).
